# Source: PubChem BioAssay (NCATS)
# Inconclusive results are not listed. Values without a mark were called inactive. The source made the active and inactive calls. Calls follow the shape of the dose curve; as a rule, active = well fitted inhibition curve with a large enough effect; inconclusive = small, poorly fitted or top-dose-only effect; inactive = no such curve, though single readings can be large or run the other way.
# Assay: BET inhibitor-based combinations targeting novel dependencies in MECOM-rearranged (r) AML: HNT-34 cell line (AID 2202234); also: nearly all actives have a fitted effect of over 35% in size;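 as to viability (% of control): plate controls were vehicle wells for no effect and cell-free wells for full effect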
# Conditions: HNT-34 AML viability, CellTiter-Glo luminescence, 48 h; series mostly up to 46 µM; viability (% of control): at the top concentration
# Excerpt: Ecotropic viral insertion site 1 (EVI1) is located on chromosome 3q26.2 as part of the MECOM (MDS and EVI1 complex) locus. Under normal hematopoiesis, EVI1 is a regulator of hematopoietic stem cell maintenance and self-renewal and EVI1 levels decrease as the cells differentiate. In approximately 5-10% of de novo acute myeloid leukemia (AML) EVI1 is aberrantly expressed, including Chromosomal inv(3)(q21;q26.2) or t(3;3)(q21;q26.2) alterations (MECOM-r) that account for about 50% of AML with EVI1 overexpression 31. AMLs with high levels of EVI1 have a poor prognosis and an overall survival time averaging between 10-14 months. EVI1 overexpression confers resistance in leukemia cells, highlighting the need to develop new targeted therapies for EVI1 overexpressing AMLs. Here, we performed an unbiased chemical drug screening by evaluating the single agent activity of a collection of 2,480 oncology-focused, approved and investigational drugs (NCATS Mechanism Interrogation Plates, MIPE v5.0) against a panel of seven AML cell lines. These included four MECOM-r cell-lines (AML-191, AML-194, UCSD-AML1 and HNT-34) and three non-MECOM-r AMLs (MV4-11, OCI-AML3 and SET-2). Exploiting the mechanistic redundancy built in the library, we identified target-level sensitivities in MECOM-r AML cells and relative activity as compared to other AML subtypes.
# A collection of 2480 mechanistically annotated dugs (MIPE v5.0) was used to screen four 3q26.2 rearranged AML cell lines and three non-3q26.2 rearranged AML cell lines. This library purposely exploits redundancy by including multiple inhibitors of key onco-targets, while simultaneously encompassing mechanistic diversity, targeting more than 800 distinct mechanisms of action. Briefly, cells were seeded in 5 uL of growth media using a Multidrop Combi dispenser into 1536 well white polystyrene tissue culture treated plates (Corning) at a density of 500cells/well. For each cell-line, for each of the 2480 drugs in MIPE v5.0 library, an 11-point dose curve was generated via a 1536 pin-tool. Plates were incubated for 48 hr at standard incubator conditions, covered by a stainless steel gasketed lid to prevent evaporation. Cell viability was determined by luminescence based, Cell Titer Glo assay (Promega). In detail, 3 uL of Cell Titer Glo were added to each well and plates were incubated at room temperature for 15 min with a stainless-steel lid in place. Luminescence readings were taken using a Viewlux (PerkinElmer) with a 2 s exposure time per plate. Compound dose-response curves were normalized to DMSO and empty well controls on each plate. Quantitative drug activity data from dose-response curves was determined utilizing area Under the Curve (AUC) and Z-transformed AUC (Z-AUC, a mean-centering transformation applied to each individual cell-line screened).
# Potency is read from the fitted curve at half-maximal effect.
SMILES,Potency,viability (% of control)
Cc1cc(C)c(CNC(=O)c2cc(-c3ccc(N4CCN(C)CC4)nc3)cc3c2c(C)cn3C(C)C)c(=O)[nH]1,23.5 µM (active),
C[C@H](Nc1nc(N[C@H](C)C(F)(F)F)nc(-c2cccc(Cl)n2)n1)C(F)(F)F,,98.1%
O=C(NC[C@H](O)CO)c1ccncc1Nc1ccc(I)cc1F,0.468 µM (active),
COc1ncc(-c2ccc3nccc(-c4ccnnc4)c3c2)cc1NS(=O)(=O)c1ccc(F)cc1F,0.263 µM (active),
CCCc1cc(C)[nH]c(=O)c1CNC(=O)c1cc(-c2ccc(N3CCN(C(C)C)CC3)nc2)cc2c1cnn2C(C)C,20.9 µM (active),
CN(C)CC[C@H](CSc1ccccc1)Nc1ccc(S(=O)(=O)NC(=O)c2ccc(N3CCN(Cc4ccccc4-c4ccc(Cl)cc4)CC3)cc2)cc1[N+](=O)[O-],1.86 µM (active),
c1ccc(-c2cc(CCC3CCNCC3)c3ccccc3n2)cc1,20.9 µM (active),
C[C@H]1[C@H](O)O[C@@H]2O[C@@]3(C)CC[C@H]4[C@H](C)CC[C@@H]1[C@@]24OO3,1.18 µM (active),
CCNCCc1ccc(CN(CC)c2cc(OC)ccc2[C@@H]2CCc3cc(O)ccc3C2)cc1,8.33 µM (active),
CN[C@@H](C)C(=O)N[C@H](C(=O)N1CCC[C@H]1C(=O)Nc1snnc1-c1ccccc1)C1CCCCC1,,53.8%
C/C(=N\NC(=S)N1CCC1)c1ccccn1,0.0372 µM (active),
CC(C)(O)c1coc(S(=O)(=O)NC(=O)Nc2c3c(cc4c2CCC4)CCC3)c1,,96.4%
COc1cc2ncnc(Nc3ccc(O)c(Br)c3)c2cc1OC,5.25 µM (active),
Cc1c(F)cccc1NC(=O)Nc1ccc(Cl)c(S(=O)(=O)[C@H]2CCCNC2)c1O,,89.3%
Cc1c(-c2ccc(-c3ccccc3F)cc2)nc2ccc(F)cc2c1C(=O)O,,102%
CCN1C(=O)CNc2ncc(-c3ccc(-c4ncn[nH]4)nc3C)nc21,2.09 µM (active),
CC1(N)CCN(c2cnc(-c3cccc(Cl)c3Cl)c(N)n2)CC1,,103% [at 15.6 µM]
Nc1ccc(F)cc1NC(=O)c1ccc(CNC(=O)/C=C/c2cccnc2)cc1,4.17 µM (active),
Nc1nc2cc(-c3ccc4ncc(C(=O)N5CCOCC5)n4c3)ccc2o1,16.6 µM (active),
Cc1c(CN2CCC(Nc3ncnc4sc(CC(F)(F)F)cc34)CC2)ccc2c1cc(C#N)n2Cc1cn[nH]c1,16.6 µM (active),

SMILES,Potency,viability (% of control)
COc1cc2c(NC3CCN(C)CC3)nc(N3CCCN(C)CC3)nc2cc1OCCCN(C)C,,103%
CC(=O)NCC(=O)N1[C@@H]2CC[C@H]1c1ccc(Nc3ncc(C(F)(F)F)c(NC4CCC4)n3)cc12,0.662 µM (active),
Cc1[nH]nc2ncc(C(=O)N3CCC[C@H]3c3ccc(Cl)cc3)cc12,,92.6%
O=c1oc2c(C3OCCCO3)c(O)ccc2c2c1CNCC2,,93.7%
C[C@@H](Oc1ccc2[nH]nc(/C=C/c3cnn(CCO)c3)c2c1)c1c(Cl)cncc1Cl,0.662 µM (active),
CC(C)(C)OC(=O)Nc1ccc(-c2cc(C(=O)NCCCCCCC(=O)NO)no2)cc1,2.35 µM (active),
Cc1cc(C(=O)NOCCO)c(Nc2ccc(I)cc2F)n(C)c1=O,0.0468 µM (active),
CC(C)(NS(=O)(=O)c1ccc2c(Cl)cnc(N=C(N)N)c2c1)C(=O)O,,104%
COc1cc(Oc2ccnc3cc(OC)c(OC)cc23)ccc1NC(=O)NC(C)c1nccs1 (stereo not given),13.2 µM (active),
N#Cc1ccc(C(c2ccc(C#N)cc2)n2cncn2)cc1,,82.5%
CO[C@@]12[C@H](COC(N)=O)C3=C(C(=O)C(C)=C(N)C3=O)N1C[C@@H]1N[C@@H]12,,79%
N[C@@H]1CN(c2c(F)cc3c(=O)c(C(=O)O)cn([C@@H]4C[C@@H]4F)c3c2Cl)CC12CC2,,98%
COc1ccc(Oc2cc(NCCC(F)(F)F)c3ncc(-c4ccc(C(=O)NC5CC5)c(C)c4)n3n2)c(F)c1F,0.417 µM (active),
Nc1ncnc(Nc2ccc(OCc3ccccc3)c(Cl)c2)c1/C=N/OCCN1CCOCC1,23.5 µM (active),
C/C(=C\C(=O)Nc1ccccc1C(=O)O)c1ccc2ccccc2c1,,103%
CNc1nc(-c2ccc3c(N)n[nH]c3c2)cc(N2C[C@@H](C(=O)NC3CCCCC3)CC[C@H]2C)n1,13.2 µM (active),
Cc1ccc(F)c(NC(=O)Nc2ccc(-c3cccc4[nH]nc(N)c34)cc2)c1,26.3 µM (active),
COC(=O)[C@@H]1CC2=CC(=O)CC[C@]2(C)[C@@]23O[C@@H]2C[C@@]2(C)[C@@H](CC[C@@]24CCC(=O)O4)[C@H]13,,102%
Cc1cnc(Nc2ccc(CN3CCOCC3)cc2)nc1Nc1cccc(S(=O)(=O)NC(C)(C)C)c1,1.18 µM (active),
Nc1ccn([C@@H]2O[C@H](CO)[C@@H](O)[C@H]2O)c(=O)n1,,92.3%
